The values that follow come from PubChem BioAssay (EPA / NIEHS).

Structures are written as SMILES. Where “and” joins values, the source holds several entries; their conditions need not be identical. Equal values may be shown once. Results filed as inconclusive are left out. The source holds several records for some structures; these can differ, active in one and inactive in another. Calls of active or inactive are those of the source. Rule for the calls, unless noted: active = hit-call score of the fitted dose curve at least 0.9, where 1 is the maximum; inactive = score below 0.9.

In assay [1] the target is human Retinoid X Receptor beta (RXRb), RXRB (gene 6257) (UniProt P28702). The experiment in a line: ATG_RXRb_TRANS: Attagene TRANS-FACTORIAL HepG2 Assay for human Retinoid X Receptor beta (RXRb) (AID 2283013; active = hit-call score of the fitted dose curve at least 0.9, where 1 is the maximum). The method in brief: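 Readout is reporter transcript induction after 24 h dosing. It is measured by RT-PCR of total RNA followed by fluorescent capillary electrophoresis. HepG2 liver cells carry transfected multiple reporter units driven by an exogenous RXRb-Gal4 fusion; activity is relative to DMSO.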

The target of assay [2] is human Thyroid Receptor alpha (THRa1), THRA (gene 7067) (UniProt P10827). Description: ATG_THRa1_TRANS: Attagene TRANS-FACTORIAL HepG2 Assay for human Thyroid Receptor alpha (THRa1) (AID 2283014; active = hit-call score of the fitted dose curve at least 0.9, where 1 is the maximum). The method in brief: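 First, HepG2 cells receive multiple GAL4-UAS reporter units and the chimeric receptor. They are then dosed for 24 h, after which RNA is reverse-transcribed, amplified, labelled, HpaI-cut and sized by capillary electrophoresis; gain relative to DMSO is scored.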

Assay [3] deals with Retinoic acid receptor RXR-alpha (Homo sapiens) (UniProt P19793). Description: ATG_RXRa_TRANS: Attagene TRANS-FACTORIAL HepG2 Assay for human Retinoid X Receptor alpha (RXRa) (AID 2283012; active = hit-call score of the fitted dose curve at least 0.9, where 1 is the maximum). The method in brief: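 TRANS format reporting activity of exogenous RXRa-Gal4 chimera in transiently transfected HepG2, 24 h exposure. Reporter transcripts quantified by RT-PCR with capillary electrophoresis, with gain of signal scored relative to DMSO.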

Read-out in assay [4]: E-selectin (Homo sapiens) (UniProt P16581)
The experiment in a line: BSK_3C_Eselectin: BioMAP Diversity Plus: 3C Assay for Eselectin Biomarker Activity (AID 2283015).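 For outcome: cell surface E-selectin protein quantified by ELISA 24 h after dosing.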 The settings on record: primary human endothelial cells (HUVEC); actives raise or lower the signal. The method in brief: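 Human vascular endothelium from umbilical vein is exposed to test chemicals for 24 h. E-selectin levels are read by ELISA and compared with DMSO controls.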

Read-out in assay [5]: Interleukin-1 alpha (IL1a), IL1A (gene 3552)
Description: BSK_BE3C_IL1a: BioMAP Diversity Plus: BE3C Assay for Interleukin-1 alpha (IL1a) Biomarker Activity (AID 2283016). The note with it: primary human bronchial epithelial cells; actives raise or lower the signal. The method in brief: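 IL-1a measured by ELISA after 24 h treatment of human primary bronchial epithelial cells, with gain or loss of signal fitted versus DMSO. Parallel cultures stained with SRB gauge overt cytotoxicity.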

Read-out in assay [6]: Monocyte Chemoattractant Protein-1 (MCP1), CCL2 (gene 6347)
The experiment in a line: BSK_3C_MCP1: BioMAP Diversity Plus: 3C Assay for Monocyte Chemoattractant Protein-1 (MCP1) Biomarker Activity (AID 2283017). The note with it: primary human endothelial cells (HUVEC); actives raise or lower the signal. A digest of the protocol: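 Endothelial cells from human umbilical vein are dosed with chemical, cultured 24 h, then assayed for MCP-1 by ELISA; both increases and decreases are modelled against DMSO controls.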

Read-out in assay [7]: Human Leukocyte Antigen - DR isotype (HLADR), HLA-DRA (gene 3122)
The experiment in a line: BSK_3C_HLADR: BioMAP Diversity Plus: 3C Assay for Human Leukocyte Antigen - DR isotype (HLADR) Biomarker Activity (AID 2283019).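 For outcome: ELISA of cell-surface HLA-DR on HUVEC 24 h after dosing.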 The note with it: primary human endothelial cells (HUVEC); actives raise or lower the signal. The method in brief: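 Endothelial cells from human umbilical vein are treated with test chemical; after 24 h, HLA-DR levels are measured by ELISA. Data are fitted in both directions using DMSO as the baseline.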

Read-out in assay [8]: Interleukin-8 (IL8), CXCL8 (gene 3576)
The experiment in a line: BSK_3C_IL8: BioMAP Diversity Plus: 3C Assay for Interleukin-8 (IL8) Biomarker Activity (AID 2283020). The note with it: primary human endothelial cells (HUVEC); actives raise or lower the signal. A digest of the protocol: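 IL-8 was measured by ELISA in HUVEC cultures 24 h after chemical dosing, with gain or loss of signal fitted relative to DMSO. Parallel SRB total-protein staining tracked overt cytotoxicity.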

Read-out in assay [9]: Monokine induced gamma interferon (MIG), CXCL9 (gene 4283)
Description: BSK_3C_MIG: BioMAP Diversity Plus: 3C Assay for Monokine induced gamma interferon (MIG) Biomarker Activity (AID 2283021).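 For AC50: MIG protein level measured by immunoassay in the treated endothelial cultures.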 The settings on record: primary human endothelial cells (HUVEC); actives raise or lower the signal. The method in brief:
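ELISA measurement of MIG in human umbilical vein endothelial cells 24 h after treatment. Cytotoxicity tracked by SRB staining in parallel cultures; gain or loss of signal fitted relative to DMSO.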

human Thyroid Receptor alpha (THRa1), THRA (gene 7067), sequence (P10827 whole entry, looked up, the tested form may be a part): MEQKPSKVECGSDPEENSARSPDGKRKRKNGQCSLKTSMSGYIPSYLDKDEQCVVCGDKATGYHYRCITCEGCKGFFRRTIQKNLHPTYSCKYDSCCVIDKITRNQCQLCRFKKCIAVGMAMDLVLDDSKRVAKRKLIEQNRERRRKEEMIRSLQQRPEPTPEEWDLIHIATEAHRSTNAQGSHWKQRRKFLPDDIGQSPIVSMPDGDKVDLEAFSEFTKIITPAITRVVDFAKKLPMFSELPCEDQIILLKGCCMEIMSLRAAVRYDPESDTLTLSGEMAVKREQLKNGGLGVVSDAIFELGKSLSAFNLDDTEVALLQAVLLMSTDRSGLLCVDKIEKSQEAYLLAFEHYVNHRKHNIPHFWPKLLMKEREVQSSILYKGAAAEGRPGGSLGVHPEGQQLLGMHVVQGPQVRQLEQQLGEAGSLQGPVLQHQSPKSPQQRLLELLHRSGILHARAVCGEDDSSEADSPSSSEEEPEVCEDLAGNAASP
E-selectin (Homo sapiens), sequence (P16581 whole entry, looked up): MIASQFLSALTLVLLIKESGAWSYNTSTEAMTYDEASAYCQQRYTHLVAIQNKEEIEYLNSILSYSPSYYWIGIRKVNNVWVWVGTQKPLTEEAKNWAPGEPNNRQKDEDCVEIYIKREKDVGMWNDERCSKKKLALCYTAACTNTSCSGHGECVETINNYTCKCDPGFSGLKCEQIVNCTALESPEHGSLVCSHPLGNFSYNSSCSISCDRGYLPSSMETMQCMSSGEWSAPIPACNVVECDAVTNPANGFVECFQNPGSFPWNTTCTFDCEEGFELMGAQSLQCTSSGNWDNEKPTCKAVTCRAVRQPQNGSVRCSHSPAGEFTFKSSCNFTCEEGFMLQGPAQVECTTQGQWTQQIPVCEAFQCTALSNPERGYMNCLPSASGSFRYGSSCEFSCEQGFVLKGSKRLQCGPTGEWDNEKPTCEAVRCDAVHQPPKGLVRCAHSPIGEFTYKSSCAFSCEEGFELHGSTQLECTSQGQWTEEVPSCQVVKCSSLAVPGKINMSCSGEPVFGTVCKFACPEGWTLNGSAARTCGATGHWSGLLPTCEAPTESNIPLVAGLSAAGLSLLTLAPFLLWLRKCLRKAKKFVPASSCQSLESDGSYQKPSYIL
Retinoic acid receptor RXR-alpha (Homo sapiens), sequence (P19793 whole entry, looked up, the tested form may be a part): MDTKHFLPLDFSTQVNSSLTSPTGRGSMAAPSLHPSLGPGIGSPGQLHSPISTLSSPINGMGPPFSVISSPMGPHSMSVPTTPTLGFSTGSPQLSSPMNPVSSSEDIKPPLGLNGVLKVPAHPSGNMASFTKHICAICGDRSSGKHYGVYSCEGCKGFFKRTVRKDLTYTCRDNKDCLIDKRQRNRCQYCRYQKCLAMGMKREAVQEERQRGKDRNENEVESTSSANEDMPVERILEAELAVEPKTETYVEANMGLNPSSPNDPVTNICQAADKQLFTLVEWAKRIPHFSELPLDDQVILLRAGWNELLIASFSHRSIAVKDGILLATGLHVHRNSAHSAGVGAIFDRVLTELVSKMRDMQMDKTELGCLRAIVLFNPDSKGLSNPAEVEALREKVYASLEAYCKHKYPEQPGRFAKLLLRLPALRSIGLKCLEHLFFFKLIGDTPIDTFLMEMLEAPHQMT
human Retinoid X Receptor beta (RXRb), RXRB (gene 6257), sequence (P28702 whole entry, looked up, the tested form may be a part): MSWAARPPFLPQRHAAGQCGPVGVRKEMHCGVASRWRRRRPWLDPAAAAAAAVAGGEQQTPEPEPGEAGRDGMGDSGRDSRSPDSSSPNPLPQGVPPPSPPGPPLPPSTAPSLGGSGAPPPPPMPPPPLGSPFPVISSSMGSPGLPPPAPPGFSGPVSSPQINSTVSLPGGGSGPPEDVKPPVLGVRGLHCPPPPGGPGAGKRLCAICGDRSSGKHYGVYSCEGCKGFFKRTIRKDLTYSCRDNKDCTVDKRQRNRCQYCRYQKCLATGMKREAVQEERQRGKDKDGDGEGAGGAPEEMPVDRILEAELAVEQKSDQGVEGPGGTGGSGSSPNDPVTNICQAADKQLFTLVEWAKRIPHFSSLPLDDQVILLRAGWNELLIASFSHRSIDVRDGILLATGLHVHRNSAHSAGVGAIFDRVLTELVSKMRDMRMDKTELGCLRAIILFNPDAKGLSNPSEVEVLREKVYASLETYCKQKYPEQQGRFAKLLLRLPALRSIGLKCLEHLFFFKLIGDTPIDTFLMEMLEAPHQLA

In the case of `CC(C)CC(O)Cc1ccccc1` (stereo unspecified), the result in assay [1] and in assay [2] was inactive.
With `CCCCCC/C=C/C=O`, the molecule was classed as inactive in assay [1].
As for `CCN(CCO)c1cccc(C)c1`, the result in [1] was inactive.
For the molecule `O=S(=O)(O)CC(O)CCl` (stereo unspecified), in assay [1], the outcome was inactive.
The AC50 is the concentration giving half of the maximal activity seen. For `C/C=C\C/C=C/CCCCCCCCOC(C)=O`, the call in assay [3], in assay [2], in assay [6], in assay [8] and in [9] was inactive. Also, the values for the AC50 in assay [4], in assay [5] and in [7] were 19.6 µM (active), 12.1 µM (active) and 27 µM (active), respectively.
For the molecule `O=c1c2ccccc2oc2ccccc12`, the result in assay [3], in assay [2], in [4], in assay [6], in assay [7] and in assay [8] was inactive. Moreover, in assay [9], the result was inactive. For the same molecule, in assay [5], the concentration at half-maximal activity (AC50) is 0.173 µM (active).
On to `CCOC(=O)NNc1nncc2ccccc12`, for which the molecule was called inactive in [3] and in [2].
`O=C1c2cccc(O)c2C(=O)c2c(O)cc(CO)cc21`: the outcome in [1] and in assay [2] was inactive.
For the molecule `Nc1ccc(N)c(Cl)c1`, the molecule was called inactive in assay [1], in assay [4], in assay [5], in [8] and in assay [9]. For the same molecule, the AC50 in assay [4] was 5.26 µM (active); in assay [5], 20 µM (active); in [6], 32.4 µM (active) and 31.9 µM (active); in [7], 30.2 µM (active) and 31.4 µM (active).
Turning to `CC=CC(F)(F)C(F)(F)C(F)(F)F`, the outcome in assay [1] and in assay [2] was inactive.
Consider `CCO[Si](C)(OCC)OCC`, for which the outcome in [4], in assay [5], in [6], in assay [7], in assay [8] and in assay [9] was inactive.
Turning to `CC(=O)OCCC1CCCCC1`, the outcome in assay [2] was inactive.
The same measure, in the same setting: as for `Nc1nc2ccccc2[nH]1`, the entry is “inactive”; as for `c1cc(C(c2ccc(OCC3CO3)cc2)C(c2ccc(OCC3CO3)cc2)c2ccc(OCC3CO3)cc2)ccc1OCC1CO1` (stereo unspecified), “inactive”.
For `CCOC(=O)c1ccccc1C(=C1C=C(Br)C(=O)C(Br)=C1)c1cc(Br)c(O)c(Br)c1`, the concentration at half-maximal activity (AC50) in assay [4] was 21 µM (active) and 19.9 µM (active); in assay [5], 4.38 µM (active) and 4.46 µM (active); in [6], 21.6 µM (active) and 20.9 µM (active); in [7] it was 19.5 µM (active) and 16 µM (active); in assay [8], 20.2 µM (active) and 21.7 µM (active); in [9], 23.6 µM (active) and 21.7 µM (active).
